Measurements: PubChem BioAssay (NCI)
Several values for one entry are separate records, joined by “and”; a condition that tells them apart may be missing. Equal entries are not always repeated. This is part of a sample that, as a whole, favours compounds with a hit. Of some 83,000 tested, about 20% had one in any assay.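 Negative percent growth values reflect cell death: -40 means 40% of the cells present at the start died, and -100 means all died.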 Values without a mark were called inactive. Activity calls are given as the source filed them.

test system: T-47D breast; experiment: NCI-60 one-dose screen, 48 h (100 = growth as untreated, 0 = no growth, -100 = all killed); details: 10 µM unless noted
Protocol: Growth inhibition of the T-47D human tumor cell line is measured as a screen for anti-cancer activity. Cells are grown in 96 well plates and exposed to the test compound for 48 hours. Compounds are tested at a single concentration, which is 10^-5 M for most compounds. The reported endpoint is percent growth (GI% or GIPRCNT), where numbers from 0 - 100% represent growth inhibition, and numbers from -100% - 0 represent cell death. For example, a value of 40 represents 60% growth inhibition. A value of 0 means no net growth occurred over the course of the experiment. A value of -40 indicates 40% of cells at the beginning of the experiment died by the end of the experiment. A value of -100 means all cells are dead at the end of the experiment.
NCI-60 Human Tumor Cell Lines Screen was performed using the standard one-dose NCI protocol, which is described in more detail at https://dtp.cancer.gov/discovery_development/nci-60/default.htm.
Compounds with GIPRCNT values below 10 were considered active. Activity score was based on GIPRCNT using the following formula: […]
Score is 0 for GIPRCNT values of 100 or above, 50 for GIPRCNT values of 0, and 100 for GIPRCNT values of -100.

Row | Structure (SMILES) | growth
1 | Cc1c2ccncc2c(C)c2c1[nH]c1ccccc12 | -56.1% (active)
2 | C[C@H](O)CCC(=O)c1ccoc1 | 108%
3 | Nc1ccc(P(=O)(O)O)cc1 | 101%
4 | CCCCS(=O)(=O)Cl | 100%
5 | C[C@@H]1C/C=C\C(=O)O[C@H](/C=C/C#C/C=C/C(C)(C)[C@@H](O)c2cccc(O)c2Br)[C@@H](C)/C=C/[C@H](C)C[C@H](OC(N)=O)C1 | 12.6%
6 | O=P(O)(Nc1ccccc1)Nc1ccccc1 | 97%
7 | c1ccc2c(c1)sc1ccccc12 | 112%
8 | O=NN(c1ccccc1)c1ccccc1 | 107%
9 | Cc1ccc(S(=O)(=O)n2cc([C@@]3(O)C[C@H](CSC#N)OC3=O)c3ccccc32)cc1 | 62.8%
10 | CC[PH+](CC)CC.O=COC1OC([S-])C(OC=O)C(OC=O)C1OC=O.[Au+] (stereo not given) | -82.7% (active)
11 | O=NN1CCCCC1 | 102%
12 | Cc1ccc(NC2=N[C@]34CC(=O)CC[C@]3(C)[C@H]3CC[C@]5(C)C(=O)CC[C@H]5[C@@H]3C[C@@H]4S2)c(C)c1 | 41.8%
13 | O=C=Nc1ccc(Br)cc1 | 92.2%
14 | Cc1cc2c(cc1-c1ccnc(/C=C/C(=O)O)c1)C(C)(C)CCC2(C)C | 92.4%
15 | O=C1C=C(N2CC2)c2ccccc2C1=O | 75.5%
16 | O=C(Cc1ccccc1)c1ccccc1 | 100%
17 | O=C1c2ccccc2C(=O)N1N1CC1c1ccccc1 (stereo not given) | 89.2%
18 | CCOC(=O)c1cncn1C(C)c1ccccc1 (stereo not given) | 105%
19 | N#CCN(CC#N)[N+](=O)[O-] | 92.2%
20 | Cn1cc(-c2csc(-c3cn(CCCCN4CCOCC4)c4ccc(F)cc34)n2)c2cccnc21 | 76.9%

Row | Structure (SMILES) | growth
21 | C[C@]12CC[C@H]3[C@@H](C[C@@H]4SC(Nc5cccc(F)c5)=N[C@@]45CC(=O)CC[C@]35C)[C@@H]1CCC2=O | -0.755% (active)
22 | CC[C@H](C)[C@H](NC(=O)CN(C)C)C(=O)N(C)[C@H](C[C@@H](OC(C)=O)c1nc(C(=O)NC23CC(C(=O)OC)(C2)C3)cs1)C(C)C | 50.4%
23 | O=c1[nH]c(=O)n(Cl)c(=O)n1Cl | 112% and 95.3%
24 | CC1=C(C)C(=O)O[C@@H]([C@](C)(O)[C@]2(O)CC[C@@]3(O)[C@@H]4C[C@H]5O[C@]56CC=CC(=O)[C@]6(C)[C@H]4CC[C@]23C)C1 | 0.829% (active)
25 | CN(C)c1ccc([N+](=O)[O-])c([N+](=O)[O-])c1 | 105% and 97.2%
26 | C/C(=C\c1ccn(-c2ccc(N)cc2F)n1)[C@@H]1C[C@@H]2O[C@]2(C)CCC[C@H](C)[C@H](O)[C@@H](C)C(=O)C(C)(C)[C@@H](O)CC(=O)O1 | 35.5%
27 | O=c1c2ccccc2nc(-c2ccccc2Cl)n1-c1nnc(C(F)(F)F)s1 | 43.5%
28 | Cn1cc(C(=O)C[n+]2ccccc2)c2ccccc21 | 86.9%
29 | O=C1CN2CCC1CC2 | 91.1%
30 | Cc1c(C)c(N)c(C)c(C)c1N | 92.6%
31 | COc1ccn(C)c(=O)c1C#N | 81.6%
32 | O=CC1(c2ccccc2)CCN(Cc2ccccc2)CC1 | 105%
33 | O=C(Cc1ccccc1)NC(O)C(Cl)(Cl)Cl (stereo not given) | 110%
34 | COc1ccc(N(CC(=O)NCCC[Te]c2ccccc2)C(=O)c2ccccc2)cc1 | 135%
35 | O=[N+]([O-])c1ccc(CI)cc1 | 73.3%
36 | O=C(O)c1ccc(=O)[nH]c1 | 88.8% and 89.6%
37 | COc1ccc(O)c2c(=O)c3c(OC)cc4c(c3oc12)[C@@H]1C=CO[C@@H]1O4 | 5.73% (active)
38 | O=S(=O)(F)c1cccc(Cl)c1C[P+](c1ccccc1)(c1ccccc1)c1ccccc1 | 91.9%
39 | CCC1CCC(=O)O1 (stereo not given) | 93.5% and 118%
40 | N#Cc1ccc(Cl)cc1 | 104%
